Screening data as filed in PubChem.
Vif imaging: HIV Vif self-association inhibitors, primary screen, imaging, HEK293T, single point; HEK293T cells, Vif self-association by quenched fluorescence, 24 h; inhibition, % at 7.49 µM; hit rate 0.35% among 340,000; AID 602346, 2012; in the data active = inhibition above about 50%, passing the limit was not always enough
PDI turbidity: inhibitors of human PDI, primary screen, biochemical, turbidity, single point, plate reader; Protein disulfide-isomerase (Homo sapiens), P07237; PDI insulin aggregation turbidity, A650, 90 min; inhibition, % at 10 µM; hit rate 0.052% among 350,000; AID 588391, 2011;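 active = mean inhibition across replicates of 30% or more, whatever share of single replicates reach that level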
Target sequence (P07237 whole entry, looked up): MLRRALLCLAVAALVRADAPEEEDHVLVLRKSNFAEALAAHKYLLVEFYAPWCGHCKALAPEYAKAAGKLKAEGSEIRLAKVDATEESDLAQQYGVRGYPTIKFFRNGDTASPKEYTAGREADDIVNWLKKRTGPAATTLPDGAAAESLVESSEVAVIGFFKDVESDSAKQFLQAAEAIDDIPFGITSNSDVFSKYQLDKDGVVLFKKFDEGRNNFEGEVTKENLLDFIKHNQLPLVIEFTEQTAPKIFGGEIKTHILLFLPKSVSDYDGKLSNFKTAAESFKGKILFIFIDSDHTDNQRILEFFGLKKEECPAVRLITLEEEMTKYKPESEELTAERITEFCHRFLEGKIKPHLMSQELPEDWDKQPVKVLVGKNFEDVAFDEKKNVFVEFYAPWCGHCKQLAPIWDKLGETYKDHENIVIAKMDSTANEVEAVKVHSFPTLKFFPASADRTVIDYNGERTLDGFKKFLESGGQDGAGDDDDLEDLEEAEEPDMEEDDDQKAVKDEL
Glyco luc inh: increase of ERlucT glycosylation luciferase signal, primary screen, N-linked glycosylation inhibitor project, D54 ERlucT cells, luminescence, set 2; D54 ERlucT glycosylation luciferase reporter, 24 h; percent of 100 nM tunicamycin response; reporter increase, % at 12.5 µM; hit rate 0.23% among 360,000;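 active = mean luciferase reporter signal, scaled so untreated is 0 and the glycosylation-blocking control 100, at or above a set limit in every replicate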;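 note: luciferase carries N-glycosylation sites so blocking glycosylation raises the light; 0% = median of neutral control wells and 100% = median of 100 nM tunicamycin wells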
PvdQ acylase: P. aeruginosa PvdQ acylase inhibitors, primary screen, biochemical, fluorescence, plate reader and imaging, single point; purified PvdQ acylase; inhibition, % at 10 µM; hit rate 0.063% among 340,000; AID 488965, 2010; in the data active = inhibition above about 30%, passing the limit was not always enough;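 note: 0% = vehicle neutral wells and 100% = reference inhibitor wells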
ERp5 inh: inhibitors of ERp5-driven insulin aggregation, primary screen, biochemical, turbidity, absorbance 650 nm, single point. inhibition, % at 9.99 µM. Protein disulfide-isomerase A6 (Homo sapiens), Q15084. hit rate 0.05% among 350,000. 90 min. AID 651711, 2012;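 active = mean replicate inhibition above about 25%, with every replicate also reaching it, limit read from the data, passing the limit was not always enough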
An asterisk follows results filed as active; . = not tested or not shown. Compounds with a hit are over-represented: about 0.56% of the library has one in this group of screens.

SMILES	Vif imaging	PDI turbidity	Glyco luc inh	PvdQ acylase	ERp5 inh
NCCc1c[nH]c2ccc(OCc3ccccc3)cc12	-3.6	-6.9	1.1	1.9	10.6
CNC1(c2ccc(F)cc2)CCCCC1	3.8	-16.7	2.7	-4.5	4.8
COC(=O)c1ccc(N2CCN(C)CC2)c([N+](=O)[O-])c1	9.5	7.4	0.9	-7.7	2.3
CNc1cc(N2CCNCC2)ccc1[N+](=O)[O-]	50.9*	-4.9	-2.6	-5.5	0.1
OC1(c2ccc(F)cc2)CCNC1 (configuration not stated)	82.0*	4.8	0.2	-7.2	.
NC(=O)c1cc(N2CC2)c([N+](=O)[O-])cc1[N+](=O)[O-]	78.5*	-4.1	0.9	8.3	0.8
CC[n+]1c(/C=C/C=C/c2ccc(N(C)C)cc2)sc2ccccc21	-16.2	2.3	28.3*	-1.3	1.0
Nc1cc(N2CCNCC2)ccc1[N+](=O)[O-]	3.8	-14.7	1.0	1.3	.
Nc1ccncc1Cl	-2.0	-2.2	-0.7	11.2	-3.4
